Measured values taken from PubChem BioAssay (NCI).
Several values for one entry are separate records, joined by “and”; a condition that tells them apart may be missing. Identical values can stand only once. Compounds without any hit were thinned out: in the full panel of roughly 83,000, 20% have a hit.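 Treatment: one concentration, 48 hours, 96-well format. Scoring: percent growth, with anything below 10 considered active.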 Values without a mark were called inactive. Activity calls are given as the source filed them.

Test system: SK-MEL-2 melanoma
Experiment: NCI-60 one-dose screen, 48 h (100 = growth as untreated, 0 = no growth, -100 = all killed)
Conditions: 10 µM unless noted

With Cn1cc(-c2cc3nc(-c4cn(C)c5ncccc45)cc(N)n3n2)c2cc(F)ccc21 as the compound, how does the growth read?
The growth was 83.9%.

For Cc1ccccc1NC(=O)c1cccc(NC(=O)CCl)c1, which growth is on record?
Its growth is 92.9%.

How did the growth turn out when FC(F)(F)c1cc2c(Cl)ncnc2n1CCN1CCCCC1 was run?
The growth was -16% (active).

How did the growth turn out when Cn1cc(-c2cc(N)n3nc(-c4c[nH]c5ccc(Cl)cc45)cc3n2)c2cc(Br)cnc21 was run?
Its growth is -49.9% (active).

Test system: EKVX NSCLC
Experiment: as above
Conditions: 10 µM unless noted

For COc1ccc(-c2nc3ccccc3n2CC(=O)N=Nc2c(O)[nH]c3ccc(OC)cc23)cc1, which growth is on record?
Its growth is 77.8%.

Which growth does the source give for COc1cc(NC(=O)C(C)C)ccc1C(=O)NC(=S)Nc1ccc(S(N)(=O)=O)cc1 here?
The growth was 102%.

How did the growth turn out when COc1cc(C2CC(c3cc(OC)c(OC)c(OC)c3)=Nc3c(N)nc(N)nc3N2)ccc1Oc1nc(Nc2ccc(F)cc2)nc(N(C)C)n1 (configuration not stated) was run?
Its growth is 67.5%.

For COc1ccc(C2=NN(C(=O)[C@H]3[C@@H](c4ccco4)c4sc(=O)[nH]c4S[C@@H]3C)C(c3ccc4ccccc4c3)C2)cc1 (some centres not stated), which growth is on record?
The growth was 23.2%.

For O=C(CSc1nc2c(c(=O)[nH]1)CCCC2)Nc1ccccc1C(=O)O, which growth is on record?
Its growth is 99.2%.

Which growth does the source give for O=C1c2cccc3c(N4CCN(c5ccccc5)CC4)ccc(c23)C(=O)N1c1cccc(-c2nn(-c3ccccc3)cc2-c2nc3ccccc3s2)c1 here?
The growth was 86.6%.

With N#CCc1nnc(NC(=O)c2ccc(-n3c(=O)[nH]c4ccccc4c3=O)cc2)s1 as the compound, how does the growth read?
Its growth is 94.8%.

CCOC(=O)/C(F)=C/C1CC1C(c1ccccc1)c1ccccc1 (configuration not stated) was tested. Which growth did it give?
Its growth is 86.5%.

For Cc1ccc(S(=O)(=O)N(CCn2ccnc2[N+](=O)[O-])CCn2ccnc2[N+](=O)[O-])cc1, which growth is on record?
Its growth is 95.5%.

With CC(C)(C)C(=O)c1c2c(c3ccc4c5ccccc5ccc4n13)C(=O)c1ccccc1C2=O as the compound, how does the growth read?
The growth was 86.2%.

For O=C(N=Nc1c(O)[nH]c2ccc(Cl)cc12)c1ccc2nc(-c3ccc(Cl)cc3)[nH]c2c1, which growth is on record?
Its growth is 29.9%.

COc1ccc(NC(=O)Cn2c(/C=C/c3cccc(OC)c3)nc3ccccc3c2=O)cc1 was tested. Which growth did it give?
The growth was 79.6%.

Which growth does the source give for Cc1cccc(/C=C/c2ccc(NC(=S)NCCCCN(C)C)cc2)c1 here?
The growth was -90.5% (active).

For Cc1ccc(C(=O)C[n+]2cccc3c4ccccc4ccc32)cc1, which growth is on record?
Its growth is 28.9%.

With c1ccc(CSc2nnc(-c3ccc4nc(-c5ccccc5)[nH]c4c3)o2)cc1 as the compound, how does the growth read?
Its growth is 57.3%.

O=C(Nc1ccc(-c2ccc3c(c2)NC(=O)/C3=C\c2ccc[nH]2)cc1)Nc1cccc(Cl)c1 was tested. Which growth did it give?
Its growth is -19.6% (active).

With N#Cc1c(-c2ccc(F)cc2)nc(SCc2ccc(F)cc2)nc1N1CCNCC1 as the compound, how does the growth read?
Its growth is 1.29% (active).

With Cc1cc(C2(c3cc(C)c(OCC(O)CNc4c(C)n(C)n(-c5ccccc5)c4=O)cc3C(C)C)OC(=O)c3ccccc32)c(C(C)C)cc1OCC(O)CNc1c(C)n(C)n(-c2ccccc2)c1=O (configuration not stated) as the compound, how does the growth read?
The growth was 16.3%.

How did the growth turn out when O=CNc1cccc(-n2cnc3cc(-c4ccc(O)cc4)ccc32)c1 was run?
The growth was 71.5%.

How did the growth turn out when COc1ccc(S(=O)(=O)Nc2ccc(-c3ccc4c(c3)NC(=O)/C4=C\c3ccc[nH]3)cc2)cc1OC was run?
The growth was -27.8% (active).

With CC(=O)Nc1cccc(-n2c(COc3ccc(Br)cc3)nc3ccccc32)c1 as the compound, how does the growth read?
Its growth is 98.1% and 103%.

For CCCCNC(=S)Nc1ccc(OCc2nc3ccc(Cl)cc3[nH]2)cc1, which growth is on record?
Its growth is 28.9%.

Which growth does the source give for COc1ccc(OC)c(Cn2cc(C#N)c(N)c2C(=O)c2ccc(Br)cc2)c1 here?
The growth was 58.2%.

With NCCCCn1c(SCCc2c[nH]c3ccccc23)nnc1-c1ccc2ccccc2n1 as the compound, how does the growth read?
Its growth is -0.327% (active).

How did the growth turn out when COc1cc(CNC(=O)C[C@H](C)CCC=C(C)C)ccc1OCc1cn(-c2ccccc2Cl)nn1 was run?
The growth was 54%.

Which growth does the source give for NS(=O)(=O)c1ccc(N2N=C(c3ccc(NC(=O)Nc4ccccc4)cc3)CC2c2ccc(Br)cc2)cc1 (configuration not stated) here?
The growth was -95.8% (active).

How did the growth turn out when COc1ccc(NC(=O)CSc2nnc(-c3ccc(-c4nc5ccc(Cl)cc5[nH]4)cc3)o2)cc1 was run?
The growth was 23.3%.

How did the growth turn out when CC1=C(C(=O)OCc2ccccc2)C(c2ccc(N(C)C)cc2)n2c(nc3ccccc32)N1 (configuration not stated) was run?
The growth was 46%.

How did the growth turn out when NS(=O)(=O)c1ccc(Nc2nc(N/N=C/c3cc(Br)c(O)c(Br)c3)nc(Nc3ccccc3)n2)cc1 was run?
Its growth is 86.3%.

How did the growth turn out when COc1cccc(NC(=O)c2ccc(NC(=O)CCl)s2)c1 was run?
The growth was 95%.

For Cc1oc(-c2ccccc2)nc1CN[C@@H]1C[C@@H]2C[C@H]([C@H]1C)C2(C)C, which growth is on record?
Its growth is 42.4%.

With C=CC(=O)Nc1ccc(C(=O)/C=C/c2ccc(N(C)C)cc2)c(O)c1 as the compound, how does the growth read?
Its growth is 17.3%.

Which growth does the source give for COc1cc(/C=C/C(=O)c2cnn(-c3cc(=O)[nH]c4ccc(Cl)cc34)c2C)cc(OC)c1OC here?
Its growth is -4.28% (active).

COc1cc(C=O)ccc1Oc1nc(Nc2ccc(F)cc2)nc(N(C)C)n1 was tested. Which growth did it give?
Its growth is 76.9% and 60.4%.

Which growth does the source give for Cn1cc(-c2cc3nc(-c4cn(C)c5ncccc45)cc(N)n3n2)c2cc(F)ccc21 here?
Its growth is 69.8%.

Which growth does the source give for Cc1ccccc1NC(=O)c1cccc(NC(=O)CCl)c1 here?
The growth was 97%.

With FC(F)(F)c1cc2c(Cl)ncnc2n1CCN1CCCCC1 as the compound, how does the growth read?
The growth was 72%.

With Cn1cc(-c2cc(N)n3nc(-c4c[nH]c5ccc(Cl)cc45)cc3n2)c2cc(Br)cnc21 as the compound, how does the growth read?
The growth was 0.312% (active).
